In PubChem BioAssay (NCI):
Where “and” joins values, the source holds several entries; their conditions need not be identical. Equal entries are not always repeated. This is part of a sample that, as a whole, favours compounds with a hit. Of some 83,000 tested, about 20% had one in any assay.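 Single-dose data. Exposure time 48 hours. Values below 10 considered active.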 Calls of active or inactive are those of the source.

Experiments:
Assay in all cases: NCI-60 one-dose screen, 48 h (100 = growth as untreated, 0 = no growth, -100 = all killed)
Details in all cases: 10 µM unless noted
DU-145 prostate = system: DU-145 prostate
K-562 leukemia = system: K-562 leukemia
MALME-3M melanoma = system: MALME-3M melanoma
MDA-MB-231 breast = system: MDA-MB-231 breast
RXF 393 renal = system: RXF 393 renal
SF-268 CNS = system: SF-268 CNS
SF-295 CNS = system: SF-295 CNS
SF-539 CNS = system: SF-539 CNS
UACC-257 melanoma = system: UACC-257 melanoma
M14 melanoma = system: M14 melanoma
HCT-15 colon = system: HCT-15 colon
HT29 colon = system: HT29 colon
SNB-75 CNS = system: SNB-75 CNS
SNB-19 CNS = system: SNB-19 CNS
U251 CNS = system: U251 CNS
PC-3 prostate = system: PC-3 prostate
SK-MEL-5 melanoma = system: SK-MEL-5 melanoma
UACC-62 melanoma = system: UACC-62 melanoma
LOX IMVI melanoma = system: LOX IMVI melanoma
SK-MEL-28 melanoma = system: SK-MEL-28 melanoma

Measured: growth

ClC/C=C/CSc1ncnc2nc[nH]c12
inactive: DU-145 prostate 110% and 116% | K-562 leukemia 82.1% and 73.3% | MALME-3M melanoma 116% and 95.9% | MDA-MB-231 breast 109% and 96.3% | RXF 393 renal 109% and 141% | SF-268 CNS 103% and 119% | SF-295 CNS 101% and 117% | SF-539 CNS 101% and 103% | UACC-257 melanoma 118% and 104% | M14 melanoma 104% and 103% | HCT-15 colon 104% and 99.7% | HT29 colon 98.4% and 95.2% | SNB-75 CNS 108% and 92.7% | SNB-19 CNS 98.6% and 102% | U251 CNS 96.7% and 102% | PC-3 prostate 100% and 98.1% | SK-MEL-5 melanoma 100% and 112% | UACC-62 melanoma 99.9% and 103% | LOX IMVI melanoma 98.7% and 97.3% | SK-MEL-28 melanoma 111% and 101%

COc1ccccc1/C=N\N=C(N/N=C/c1ccccc1OC)N/N=C/c1ccccc1OC
69.8% (inactive) and -91.3% (active): SK-MEL-5 melanoma
inactive: DU-145 prostate 71.5% and 53.4% | K-562 leukemia 34.1% and 11.4% | MALME-3M melanoma 52.1% | MDA-MB-231 breast 73.8% and 51.3% | RXF 393 renal 94.5% and 60.1% | SF-268 CNS 63.6% and 25.6% | SF-295 CNS 52.1% | SF-539 CNS 83.7% and 42.1% | UACC-257 melanoma 90.9% and 31% | M14 melanoma 59.9% and 26.6% | HCT-15 colon 55.9% and 32.1% | HT29 colon 23.7% and 12.9% | SNB-75 CNS 86.7% and 71.1% | SNB-19 CNS 59% and 23.7% | U251 CNS 39.3% and 15.3% | PC-3 prostate 41.2% and 19.7% | UACC-62 melanoma 55.5% and 19.7% | LOX IMVI melanoma 28.6% | SK-MEL-28 melanoma 78.8% and 64.5%

CCN(CC)CCC(CNc1c2ccc([N+](=O)[O-])cc2nc2cc(OC)c(OC)cc12)c1ccccc1 (stereo not given)
active: DU-145 prostate -85.2% and -100% | K-562 leukemia -18.8% | MALME-3M melanoma -80.1% and -89.1% | MDA-MB-231 breast -58.4% and -94.9% | RXF 393 renal -89.8% | SF-268 CNS -48.5% and -98.7% | SF-295 CNS 3.98% and -90.3% | SF-539 CNS -86.9% and -100% | UACC-257 melanoma -41.2% and -97.1% | M14 melanoma -63.2% and -97.4% | HCT-15 colon -29.4% and -71.4% | HT29 colon 3.73% and -97.3% | SNB-75 CNS -95.7% and -97.6% | SNB-19 CNS -42.9% and -93.8% | U251 CNS -44.7% and -100% | PC-3 prostate -62.6% and -97.1% | SK-MEL-5 melanoma -81.8% and -100% | UACC-62 melanoma -78.6% and -100% | LOX IMVI melanoma -62.2% and -100% | SK-MEL-28 melanoma -84.8%

Oc1ccccc1C=NCC1CCC(CN=Cc2ccccc2O)CC1 (stereo not given)
inactive: K-562 leukemia 99.4% | MALME-3M melanoma 113% | MDA-MB-231 breast 101% | RXF 393 renal 76.4% | SF-268 CNS 93.9% | SF-295 CNS 71.6% | SF-539 CNS 100% | UACC-257 melanoma 102% | M14 melanoma 98.8% | HT29 colon 17.1% | SNB-75 CNS 101% | SNB-19 CNS 94.6% | U251 CNS 78.4% | PC-3 prostate 77.8% | SK-MEL-5 melanoma 92.8% | UACC-62 melanoma 88.7% | LOX IMVI melanoma 80.2% | SK-MEL-28 melanoma 128%
active: DU-145 prostate 3.17% | HCT-15 colon 7.98%

COc1cc(-c2nccc3cc4c(cc23)OCO4)cc(OC)c1OC
active: HT29 colon 1.74% and 5.6% | SK-MEL-5 melanoma 6.67%
6.69% (active) and 22.1% (inactive): RXF 393 renal
10.8% (inactive) and -9.99% (active): SNB-75 CNS
inactive: DU-145 prostate 51.9% and 30.2% | K-562 leukemia 13.4% and 21% | MALME-3M melanoma 62.2% and 44.7% | MDA-MB-231 breast 40.3% and 48.9% | SF-268 CNS 43.8% and 40.6% | SF-295 CNS 19.2% and 15.7% | SF-539 CNS 19.9% and 18.8% | UACC-257 melanoma 52.8% and 39.3% | M14 melanoma 14% and 23.1% | HCT-15 colon 22.1% and 27.9% | SNB-19 CNS 38.3% and 38.8% | U251 CNS 40.6% and 24.1% | PC-3 prostate 29.5% | UACC-62 melanoma 34.2% and 28.3% | LOX IMVI melanoma 32.2% and 29.6% | SK-MEL-28 melanoma 57.5% and 39.8%

CC1(c2ccc3ccccc3c2)CCC(=O)O1 (stereo not given)
inactive: DU-145 prostate 107% | K-562 leukemia 86.7% | MALME-3M melanoma 96.8% | MDA-MB-231 breast 111% | RXF 393 renal 104% | SF-268 CNS 99.7% | SF-295 CNS 107% | SF-539 CNS 95.7% | UACC-257 melanoma 96.5% | M14 melanoma 117% | HCT-15 colon 107% | HT29 colon 96.9% | SNB-75 CNS 100% | SNB-19 CNS 106% | U251 CNS 99.9% | PC-3 prostate 97.9% | SK-MEL-5 melanoma 105% | UACC-62 melanoma 95.7% | LOX IMVI melanoma 93.1% | SK-MEL-28 melanoma 102%

COC(=O)c1nc(N)nc(C(=O)OC)c1C(=O)c1ccc(OC)cc1
103% (inactive) and 9.98% (active): RXF 393 renal
inactive: DU-145 prostate 97.2% and 48.2% | K-562 leukemia 102% and 52% | MALME-3M melanoma 100% and 50.4% | MDA-MB-231 breast 107% and 53.8% | SF-268 CNS 97.9% and 92.8% | SF-295 CNS 108% and 102% | SF-539 CNS 97.4% and 59.8% | UACC-257 melanoma 100% and 86.7% | M14 melanoma 108% and 48.5% | HCT-15 colon 107% and 42% | HT29 colon 113% and 68.2% | SNB-75 CNS 95.2% and 76% | SNB-19 CNS 98.1% and 69.9% | U251 CNS 106% and 49.6% | PC-3 prostate 99% and 46% | SK-MEL-5 melanoma 104% and 57.4% | UACC-62 melanoma 102% and 35% | LOX IMVI melanoma 97.7% and 52.8% | SK-MEL-28 melanoma 116% and 69%

COc1ccccc1C(C)=O
inactive: DU-145 prostate 107% and 113% | K-562 leukemia 84.9% and 106% | MALME-3M melanoma 114% and 107% | MDA-MB-231 breast 104% and 117% | RXF 393 renal 99.3% and 121% | SF-268 CNS 92.7% and 107% | SF-295 CNS 106% | SF-539 CNS 105% and 107% | UACC-257 melanoma 107% and 110% | M14 melanoma 105% and 95.7% | HCT-15 colon 108% and 95.7% | HT29 colon 114% and 102% | SNB-75 CNS 105% and 85.1% | SNB-19 CNS 116% and 109% | U251 CNS 107% and 106% | PC-3 prostate 89.7% and 96.9% | SK-MEL-5 melanoma 105% and 110% | UACC-62 melanoma 109% and 108% | LOX IMVI melanoma 103% and 60.6% | SK-MEL-28 melanoma 121% and 106%

CCOC(=O)Nc1ccc2c(c1)/C(=N\NC(N)=S)c1ccccc1-2
3.9% (active) and 30% (inactive): SF-295 CNS
inactive: DU-145 prostate 64.1% and 84.3% | K-562 leukemia 33.9% | MALME-3M melanoma 89.4% | MDA-MB-231 breast 32.7% and 47.6% | SF-268 CNS 78.6% and 85.7% | SF-539 CNS 13.8% and 31% | UACC-257 melanoma 41.9% and 91.3% | M14 melanoma 42% and 61.6% | HCT-15 colon 22.1% and 38.2% | HT29 colon 29.6% and 25.8% | SNB-75 CNS 70.2% and 66.4% | SNB-19 CNS 78.4% and 75.3% | U251 CNS 52.6% and 48.8% | PC-3 prostate 42.5% and 90.9% | SK-MEL-5 melanoma 38.1% and 44.2% | UACC-62 melanoma 37.3% and 51.3% | LOX IMVI melanoma 54.4% and 58.4% | SK-MEL-28 melanoma 50% and 75.4%
8.9% (active) and 12.6% (inactive): RXF 393 renal
